{"source": "PubChem BioAssay AID1347426", "about": "(Functional Genomics Laboratory (NCATS/FGL), 2020)", "note": "Among all 31,000 sequences or so, about 1,400 (4.5%) were called active. Only a selection was taken, and actives are over-represented in it overall. Values without a mark were called inactive.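 The calls were made as follows: active = median seed-adjusted z-score above 1 or below -1; inactive = the rest.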"}
{"test": "Novel Modifiers of Survival Motor Neuron (SMN) Protein: Gene Identification via Genome-wide siRNA Screen;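 also: luminescence tracks full-length SMN protein made from the SMN2 reporter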", "conditions": "HEK293T SMN2-luciferase reporter, siRNA knockdown, 72 h; actives lie on both sides", "summary_of_the_method": "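Genome-wide siRNA screen (10418 genes, 3 siRNAs each, 1 pmol per well) by reverse transfection in HEK293T cells stably carrying an SMN2-luciferase reporter; luminescence after 72 hours, normalized to negative-control siRNA, log10-transformed, MAD-scored.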"}
{"sequence": "GCAUUGUCGUUGCAAUCGATT against CLCA1", "median seed-adjusted z-score": 0.015}
{"sequence": "CUGCUCUAAUUACACCGUATT against CILP", "median seed-adjusted z-score": 0.0436}
{"sequence": "CUAUCACCUGGACUGUAUATT against RNF11", "median seed-adjusted z-score": -0.365}
{"sequence": "CCCAAUAACUCUGUCGAUATT against ATP11C", "median seed-adjusted z-score": 0.102}
{"sequence": "CAAGGUUCUUGGUUGGGUATT against ZDHHC13", "median seed-adjusted z-score": -0.381}
{"sequence": "CCAGCAGCAUGGAAGUUGUTT against HSD3B7", "median seed-adjusted z-score": -0.0819}
{"sequence": "GGUCAUGCAGAUUAUGUUATT against TUFM", "median seed-adjusted z-score": "1.07 (active)"}
{"sequence": "ACAACUUCGUUUUCGGUCATT against TUBB2C", "median seed-adjusted z-score": 0}
{"sequence": "GUAUACUCCAGAACAAGUATT against ALDOB", "median seed-adjusted z-score": "-1.34 (active)"}
{"sequence": "GACCAUUCGUACUCCUUGUTT against THAP11", "median seed-adjusted z-score": "-1.36 (active)"}
{"sequence": "GGGCUACAAACUGAACAAATT against LOC81691", "median seed-adjusted z-score": -0.285}
{"sequence": "CAAUGUCCGGAAGCAGUUUTT against ACAD8", "median seed-adjusted z-score": "1.06 (active)"}
{"sequence": "CAAAUACGGUAAUGCUGUATT against COX7B", "median seed-adjusted z-score": "-1.16 (active)"}
{"sequence": "GCAAGACUUUUGGUCGAAATT against ZNF816A", "median seed-adjusted z-score": 0.39}
{"sequence": "GGAUGGCCAUUGAAGGGAUTT against ECHDC2", "median seed-adjusted z-score": -0.0827}
{"sequence": "CCCUUAAUAGAGAGAGUUATT against AADAT", "median seed-adjusted z-score": 0.0891}
{"sequence": "GUUCCGAAGUGGUCUCAUUTT against MINPP1", "median seed-adjusted z-score": -0.0107}
{"sequence": "GCUUUAUGCUGCUAAGGCATT against PGD", "median seed-adjusted z-score": "-1.55 (active)"}
{"sequence": "GCUUGACCCUUAGACGGAATT against LILRB3", "median seed-adjusted z-score": 0.0304}
{"sequence": "CCUUAUCCGCUACCUCCAATT against TAF5L", "median seed-adjusted z-score": 0.409}
{"sequence": "GCAGAAUUGGAGACGGAAATT against DNALI1", "median seed-adjusted z-score": 0.699}
{"sequence": "GGAAUGCUAAGUUCCGAGATT against ARFGAP1", "median seed-adjusted z-score": 0.123}
{"sequence": "GAAUAGAUUUCAGUAGUAUTT against DDI2", "median seed-adjusted z-score": "1.27 (active)"}
{"sequence": "GGACCAGAACCACAAGCAATT against GHSR", "median seed-adjusted z-score": 0.18}
{"sequence": "GACCGUUUAAUGAAGCUUUTT against SPTLC2", "median seed-adjusted z-score": 0}
{"sequence": "CAACCUCACUGACCGGCAATT against HOXD11", "median seed-adjusted z-score": -0.185}
{"sequence": "ACUUCAACGUGACCACAGATT against PNPLA6", "median seed-adjusted z-score": 0.309}
{"sequence": "GCUCCUCGUUUGUAGAAGATT against SLIT3", "median seed-adjusted z-score": -0.453}
{"sequence": "GAACCGCCCUCCUGAUUAATT against WNT3A", "median seed-adjusted z-score": -0.66}
{"sequence": "CGAUGCCUGUUAUAAAUUATT against RCAN3", "median seed-adjusted z-score": 0.544}
{"sequence": "GGAUGCUCCAAGUCUGUCATT against GPR179", "median seed-adjusted z-score": -0.513}
{"sequence": "CCUCAUCAACUCUGACAUATT against LMO2", "median seed-adjusted z-score": 0}
{"sequence": "UGAUGGAAGUUGUCACUUATT against BLK", "median seed-adjusted z-score": -0.274}
{"sequence": "GGUCAACAAUGCUUAUGCATT against DHRS1", "median seed-adjusted z-score": 0}
{"sequence": "CGACCGUGGUGACAUGAUUTT against LRP3", "median seed-adjusted z-score": "-1.05 (active)"}
{"sequence": "GCGAUAUUAUCAUACUGGATT against ZNF470", "median seed-adjusted z-score": "-1.26 (active)"}
{"sequence": "CAAGAUAUAUAUACGCCUATT against NPY1R", "median seed-adjusted z-score": 0.76}
{"sequence": "CCAUAGCAGUAAUGAUACATT against GRIN3A", "median seed-adjusted z-score": 0.241}
{"sequence": "GGAAUGGUUUAAAAUAGAATT against NUDT3", "median seed-adjusted z-score": 0.674}
{"sequence": "GGAUGUCUCAUUACACCAUTT against TGFBR3", "median seed-adjusted z-score": 0.285}
{"sequence": "GGCUCGUAUUUUCUGGUUUTT against ACHE", "median seed-adjusted z-score": 0}
{"sequence": "GCAGCUAUUUGUCUCCGAATT against USP43", "median seed-adjusted z-score": 0}
{"sequence": "CUCUGAACCAAAUCGUUUATT against DPP8", "median seed-adjusted z-score": -0.0209}
{"sequence": "GGGACUAUUCCAAAACCCATT against FLAD1", "median seed-adjusted z-score": 0.367}
{"sequence": "CCAGCUGCCUACAAAGACATT against CLDN14", "median seed-adjusted z-score": -0.456}
{"sequence": "CAGUAUACCAUCUAACAGATT against CNTN1", "median seed-adjusted z-score": -0.796}
{"sequence": "GGAGUUACUCCAUUAACUATT against JARID1C", "median seed-adjusted z-score": 0.372}
{"sequence": "CCAACGAACAUGUACAACATT against CACNA2D3", "median seed-adjusted z-score": 0.198}
{"sequence": "GAGAGGUACCAGACCAUGATT against POLM", "median seed-adjusted z-score": "-1.55 (active)"}
{"sequence": "CACCCACCUCAGAUUGAUATT against MBTPS2", "median seed-adjusted z-score": -0.324}
{"sequence": "CAGCUUUACGAGUAUGCAATT against HS6ST3", "median seed-adjusted z-score": -0.405}
{"sequence": "CAACUAGUGCAACCAGUAATT against ZNF207", "median seed-adjusted z-score": "-3.1 (active)"}
{"sequence": "CCAGAAAACUUGCGAAACATT against RFX4", "median seed-adjusted z-score": -0.0226}
{"sequence": "GCAAGGAGCUAGAGCCUUUTT against MOBKL2B", "median seed-adjusted z-score": -0.613}
{"sequence": "GUCUCGUAGUGUUAUGUCUTT against GBA2", "median seed-adjusted z-score": 0.143}
{"sequence": "GCAUCAGCAUGUCGGUGGATT against ARID3A", "median seed-adjusted z-score": "-1.11 (active)"}
{"sequence": "GCAAAGGCCUUGUACGUCATT against USP10", "median seed-adjusted z-score": 0.182}
{"sequence": "GGGACAUUUCCAAAUGGAATT against ARL6IP5", "median seed-adjusted z-score": -0.202}
{"sequence": "CCCUAGAUAUGGACGAUGATT against UTP3", "median seed-adjusted z-score": "-1.08 (active)"}
{"sequence": "GCCCAGGAAAGAUAAGGCATT against PTH1R", "median seed-adjusted z-score": -0.521}
{"sequence": "GCUUUUGAACUAUUUGAUATT against CETN3", "median seed-adjusted z-score": -0.0815}
{"sequence": "GGUGUUAUCCUAUGAGGUATT against MPP4", "median seed-adjusted z-score": 0.13}
{"sequence": "CACUAACUGAUUUACAAGATT against UBE2J1", "median seed-adjusted z-score": "-1.2 (active)"}
{"sequence": "GGAGCUACUGAGAACAUAATT against HOXD4", "median seed-adjusted z-score": 0.566}
{"sequence": "GGUUGUUGGUUGGACUGUUTT against GDE1", "median seed-adjusted z-score": -0.256}
{"sequence": "GCACAACUGUAGAGACAGATT against CIDEC", "median seed-adjusted z-score": 0.189}
{"sequence": "GAUCUGAGCUUGUACAGAATT against PSMC2", "median seed-adjusted z-score": "-1.96 (active)"}
{"sequence": "CGGUCAUUUCGUCGAGAUATT against HSF5", "median seed-adjusted z-score": 0.369}
{"sequence": "ACAUCUCCGAAAUCGCCUATT against SLC2A8", "median seed-adjusted z-score": -0.105}
